From PubChem
Sampled rows, rich in hits. Any-hit rate of the full collection: about 6.7%.
MCF10A rereplic – A quantitative high throughput screen for small molecules that induce DNA re-replication in MCF 10a normal breast cells; MCF 10A DNA re-replication, Hoechst nuclear intensity, 48 h; AID 624296, 2012; 2.9% of 350,000 active; Potency, µM (series often up to 46.1 µM), hits mostly activators; further: nearly all actives have a fitted effect of over 50% in size
SW480 rerep – A quantitative high throughput screen for small molecules that induce DNA re-replication in SW480 colon adenocarcinoma cells; SW480 DNA re-replication, Hoechst DNA content imaging, 48 h; Potency, µM (highest dose often 46.1 µM), usual class: activators; 1.8% of 340,000 active; further: nearly all actives have a fitted effect of over 55% in size
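First, 250 cells per well were seeded. Next, compound or vehicle (23 nL) was pinned in, plates sat 48 hr at 37 C. Finally Hoechst was added for 40 min before fluorescence scanning.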
KB-V1 MDR tox – qHTS assay for MDR1-selective chemotherapeutics: Primary screen using the drug-selected MDR subline cells KB-V1 | KB-V1 MDR cells viability, CellTiter-Glo, 72 h | Potency, µM (top dose mostly 46.1 µM), hits mostly cytotoxic | 3.4% of 400,000 active | AID 1347076, 2019; further: nearly all actives have a fitted effect of over 60% in size
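Luminescent ATP read-out (CellTiter-Glo, 10 min) measures survival of drug-selected KB-V1 MDR cells after 72 h, 37 degrees C compound exposure. Medium: phenol-red-free DMEM, 10% FBS. Values from fitted concentration-response curves.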
PINK1 expr mod – A Quantitative High throughput Screen to Identify Chemical Modulators of PINK1 Expression | PINK1 immunofluorescence, high-content cytometry, 24 h | 0.2% of 410,000 active | AID 624263, 2012 | Potency, µM (titrated, usually from 76.6 µM), usual class: activators; active means well fitted activation curve with a large enough effect; inconclusive means small, poorly fitted or top-dose-only effect; cell line not stated here; further: nearly all actives have a fitted effect of over 65% in size
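Decision-based qHTS: stable cells, 24 h exposure to five compound concentrations, CCCP as control. Fixed cells stained for PINK1 plus nuclear, mitochondrial and cell markers, cytometer read.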
KB-3-1 tox – qHTS assay for MDR1-selective chemotherapeutics: Primary screen using the parental adenocarcinoma cell KB-3-1 | 1.4% of 400,000 active | Potency, µM (highest dose often 46.1 µM), hits mostly cytotoxic | KB-3-1 viability, CellTiter-Glo ATP luminescence, 72 h; further: nearly all actives have a fitted effect of over 60% in size
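Cells are dispensed, compounds pinned in, plates held at 37 °C for 72 h, then CellTiter-Glo is added and luminescence read after 10 minutes. Cell line: parental KB-3-1 in phenol-red-free DMEM, 10% FBS.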
A number is an active result; i = inactive; ? = inconclusive; nt = not tested or not shown; ! = a repeat was not active. Unless noted, the call rests on the fitted dose curve; in most records, active means well fitted curve in the direction sought with a large enough effect; inconclusive means small, poorly fitted or top-dose-only effect, or another doubt; inactive means no such curve, though single readings can be large; an effect the other way counts as inactive or inconclusive.

SMILES	MCF10A rereplic	SW480 rerep	KB-V1 MDR tox	PINK1 expr mod	KB-3-1 tox
Fc1ccc(Nc2nc3ccccc3n3cnnc23)c(F)c1	nt	nt	i	i	i
COc1ccc(CCNCC(=O)Nc2ccc(OC(F)(F)F)cc2)cc1OC	23µM	i	i	i	i
CN(C)S(=O)(=O)c1ccc(C(=O)Nc2nc(-c3ccccc3)c(C(=O)c3ccccc3)s2)cc1	i	i	16µM	i	i
O=C(Nc1ccc2nc3n(c(=O)c2c1)CCCC3)c1cc([N+](=O)[O-])ccc1F	14.6µM	14.6µM	16.4µM	i	i
O=S(=O)(N/N=C/c1cn(Cc2ccccc2)c2ccccc12)c1ccccc1	?	i	20.6µM	i	?
CCN(CC)C(=O)C1=C(C)N(CCCN2CCCC2=O)C(=O)C(CC(=O)NC2CCCCC2)C1 (stereo not drawn)	nt	nt	i	i	i
CCc1noc(C)c1C(=O)N1CC(C)OC(C)C1 (stereo not drawn)	i	i	i	i	i
CC(=O)NCCc1nc2cc(NC(=O)c3ccccc3C)ccc2n1C	0.58µM	i	?	i	i
CC1(C(=O)NS(=O)(=O)c2ccc3c(c2)CCO3)CCN1C(=O)COc1ccc(Cl)cc1 (stereo not drawn)	nt	nt	i	i	i
CCc1noc(C)c1C(=O)NNC(=O)c1cc(OC)c(OC)c(OC)c1	i	18µM	i	i	i
CNc1nc2c(c(=O)[nH]c(=O)n2C)n1CCCc1ccccc1	?	i	i	i	i
Cc1cc2c(cc1C)CSC(c1ccccc1O)SC2	?	?	18µM	i	?
O=C(NCCN1Cc2ccccc2OC(c2ccsc2)C1)c1ccc2[nH]ccc2c1 (stereo not drawn)	nt	nt	nt	i	nt
COc1ccc(CC(=O)N2CCc3cc(OC)c(OC)cc3C2C)c(OC)c1 (stereo not drawn)	i	i	i	i	i
CCCn1nc(C(=O)Nc2ccc3c(c2)OCCO3)c2ccccc2c1=O	i	i	16.4µM	i	i
Fc1cc(Br)ccc1NC(=S)Nc1ccccc1	?	i	14.6µM	i	?
CCc1nc2c(cnn2-c2ccc(F)cc2)c(=O)n1-c1ccc(N2CCC(C)CC2)cc1	i	i	i	i	i
Cc1oc(-c2ccc3c(c2)OCCO3)cc1C(=O)O	i	i	14.6µM	i	?
CC1CC(C)CN(C(=O)C(NS(=O)(=O)c2ccc(Br)s2)c2ccccc2)C1 (stereo not drawn)	16.4µM	i	i	i	i
O=C(CN1C(=O)NC(c2ccccc2)(c2ccccc2)C1=O)NCc1ccc(F)cc1	i	i	i	i	i
O=C(N/N=C/c1cc(Cl)ccc1O)c1ccccc1Br	i	6.5µM	?	i	?
O=[N+]([O-])c1ccc(N2CCOCC2)cc1O	i	i	i	i	i
N#C/C(=C\c1ccncc1)c1nc2ccccc2o1	15µM	i	i	i	i
COc1ccccc1N1CCN(c2nc(CNC(=O)c3ccccc3F)nc3ccccc23)CC1	nt	nt	nt	i	nt
Cc1ccc(-c2nnn(CC(=O)N(c3ccc4c(c3)OCCO4)C(C(=O)NCC3CCCO3)c3ccc(F)cc3)n2)o1 (stereo not drawn)	?	16.4µM	i	i	i
SMILES	MCF10A rereplic	SW480 rerep	KB-V1 MDR tox	PINK1 expr mod	KB-3-1 tox
O=C(N/N=C/c1ccco1)C1CC1(c1ccccc1)c1ccccc1 (stereo not drawn)	i	i	20.6µM	i	i
COc1ccc(NC(=O)C2CCN(S(=O)(=O)c3ccc4c(c3)CC(C)N4C(C)=O)CC2)c(OC)c1 (stereo not drawn)	?	i	i	i	i
CN(C)c1ccc(/C=C/CNC[C@H]2O[C@@H](n3ccc(N)nc3=O)[C@H](O)[C@@H]2O)cc1	nt	nt	i	i	i
Cc1ccc(-n2c(=O)c3oc4ccccc4c3n(Cc3cccc(F)c3)c2=O)cc1C	nt	nt	nt	i	nt
CC1CCCN(CCOc2ccc3ccccc3c2Br)C1 (stereo not drawn)	14.6µM	i	?	i	?
Cc1ccc2cc(C#N)c(NCCNC(=O)C3CCC3)nc2c1C	?	?	14.6µM	i	?
